Results published in PubChem BioAssay AID504558 (Broad Institute, 2011).
About 2,400 (0.69%) of roughly 350,000 compounds were called active. The sample holds actives, similar compounds and a random draw of the others, so the mix is not that of the screen. Rule as the data show it: active = inhibition above about 41%; inconclusive = no clear call, values can overlap the other calls; inactive = below that.

Experiment: EBV LMP1-driven NF-kappaB luciferase reporter inhibitors, primary screen, cell-based, luminescence, single point (AID 504558);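 also: 0% = neutral control wells and 100% = reference inhibitor control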
Conditions: LMP1-induced NF-kappaB luciferase reporter cells, at 12.5 µM, active compounds read high

**Q.** With `CCC(C)NC(=O)CCCc1ccccc1` (stereo not given) as the compound, how does the inhibition read?
**A.** Its inhibition is -18% (inactive).

**Q.** For `CCCCCCNC(=O)O[C@H]1CN(C(=O)OC(C)C)N(C(=O)OC(C)C)[C@@H]2CN(S(=O)(=O)c3ccc(C)cc3)C[C@]12O`, which inhibition is on record?
**A.** The inhibition was -5.81% (inactive).

**Q.** For `O=C(CSc1ncnc2sccc12)N1CCN(C(=O)c2cccs2)CC1`, which inhibition is on record?
**A.** The inhibition was 69.5% (active).

**Q.** Which inhibition does the source give for `CCC(=O)c1ccc(OCC(O)CN2CCN(c3cccc(C(F)(F)F)c3)CC2)cc1` (stereo not given) here?
**A.** The inhibition was 1.92% (inactive).

**Q.** With `O=C(Nc1cc(F)ccc1F)c1ccc2c(=O)n3c(nc2c1)CCC3` as the compound, how does the inhibition read?
**A.** Its inhibition is -23.7% (inactive).

**Q.** For `C[C@H]1CN([C@@H](C)CO)C(=O)c2cc(-c3cccc(F)c3)cnc2O[C@@H]1CN(C)S(C)(=O)=O`, which inhibition is on record?
**A.** The inhibition was 5.8% (inactive).

**Q.** With `Cc1ccc(-c2cc(N)on2)cc1` as the compound, how does the inhibition read?
**A.** Its inhibition is -11.1% (inactive).

**Q.** With `OC(COc1ccccc1)CN1CCN(c2cccc(Cl)c2)CC1` (stereo not given) as the compound, how does the inhibition read?
**A.** Its inhibition is 46.9% (active).

**Q.** Which inhibition does the source give for `CC(/C=N/NC(=O)c1cc(-c2ccc3ccccc3c2)n[nH]1)=C\c1ccco1` here?
**A.** The inhibition was -39.1% (inactive).

**Q.** For `CSCCC(NC(=O)c1ccco1)C(=O)OCC(=O)Nc1ncc(Cl)c(C)c1Cl` (stereo not given), which inhibition is on record?
**A.** The inhibition was 59.5% (active).

**Q.** For `COc1ccccc1C(=O)NC(=S)Nc1ccc(N2CCOCC2)cc1`, which inhibition is on record?
**A.** The inhibition was 2.08% (inactive).

**Q.** With `C/C(=N\Nc1nncc2ccccc12)c1ccc(Cl)c([N+](=O)[O-])c1` as the compound, how does the inhibition read?
**A.** The inhibition was -18.4% (inactive).

**Q.** For `CC1CCCN(C(=O)CN2C(=O)c3ccccc3S2(=O)=O)C1` (stereo not given), which inhibition is on record?
**A.** The inhibition was -11.4% (inactive).

**Q.** For `CN(C)C(CNC(=O)c1cccc(S(=O)(=O)N2CCc3ccccc3C2)c1)c1ccccc1` (stereo not given), which inhibition is on record?
**A.** The inhibition was -16.9% (inactive).

**Q.** For `CCCCN1C[C@H](c2ccc(Br)cc2)[C@@H](CC(=O)Nc2ccc(Br)cc2)C1=O`, which inhibition is on record?
**A.** Its inhibition is 1.53% (inactive).

**Q.** Which inhibition does the source give for `COc1ccc(NC(=O)c2cc(=O)[nH]c3ccccc23)cc1S(=O)(=O)N1CCOCC1` here?
**A.** Its inhibition is -9.47% (inactive).

**Q.** For `CCN(CC)C(=O)C1=C(C)N(Cc2ccc(C(C)(C)C)cc2)C(=O)C(CC(=O)NCc2cccc3ccccc23)C1` (stereo not given), which inhibition is on record?
**A.** Its inhibition is -0.881% (inactive).

**Q.** Which inhibition does the source give for `CN(CCO)c1ccc(/C=N/Nc2nncc3ccccc23)cc1` here?
**A.** The inhibition was 45.7% (active).

**Q.** With `O=C(NCCN1CCOCC1)C1CCN(S(=O)(=O)c2ccccc2)CC1` as the compound, how does the inhibition read?
**A.** Its inhibition is 5.14% (inactive).

**Q.** For `COC(=O)c1ccc(NCc2cc(O)ccc2O)cc1`, which inhibition is on record?
**A.** Its inhibition is -94.1% (inactive).

**Q.** Which inhibition does the source give for `C[C@@H]1CCCCO[C@H](CN(C)Cc2ccccc2)[C@@H](C)CN([C@H](C)CO)C(=O)c2cc(NS(=O)(=O)c3ccc(Cl)cc3)ccc2O1` here?
**A.** The inhibition was -0.347% (inactive).

**Q.** For `C#Cc1cc(N2CCN(C(=O)c3ccoc3)CC2)n2nc(-c3cccc(Cl)c3)cc2n1`, which inhibition is on record?
**A.** Its inhibition is 53.9% (active).

**Q.** Which inhibition does the source give for `COc1ccc(CNc2nccs2)cc1` here?
**A.** Its inhibition is 8.57% (inactive).

**Q.** Which inhibition does the source give for `Cc1sc2nc(CC(N)=O)[nH]c(=O)c2c1-c1ccccc1` here?
**A.** Its inhibition is -10.6% (inactive).

**Q.** Which inhibition does the source give for `O=C(NCCOc1ccccc1)c1ccccc1F` here?
**A.** The inhibition was -2.63% (inactive).
